Shown are actives, neighbours in structure and some others; about 19% of the full set was active somewhere.
IL1B secr inh – inflammasome signaling inhibition, IL-1 beta readout | THP-1 LPS/ATP IL-1B secretion, AlphaLISA, 16 h; stronger effect = lower value | activity change, % at 57.5 µM | actives 4.7% (n = 360,000) | AID 743279; in the data active means activity change below about -50%; inconclusive means mostly about -30% to -49%
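THP-1 cells pretreated 1 hr with compounds (up to 57.5 uM final), then stimulated with LPS (250 ng/mL final) plus ATP (1.25 mM final); secreted IL-1B measured by AlphaLISA after 16 hr, decreased signal indicating inhibition.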
HT1080 IDH1KD tx – kills HT-1080 cells with IDH1 knockdown | HT-1080 IDH1 knockdown viability, ATP luminescence, 48 h | Potency, µM (top dose mostly 46.1 µM), for inactives: at the highest dose activity, negative = toxicity, hits mostly cytotoxic | actives 2% (n = 360,000);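 further: potency means the concentration at half of the fitted maximal effect; 0% = DMSO wells and -100% = cell-free medium wells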
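Luminescent ATP read-out (CellTiter-Glo, 10 min at room temperature) after 48 h compound exposure at 37 °C gave viability of IDH1-knockdown HT-1080 cells. Activity was normalised to DMSO and cell-free wells, then fitted as concentration-response curves.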
TDP1 cell CPT – DT40-hTDP1 cell growth loss with CPT. chicken DT40 Tdp1-/-;hTDP1 cells + 20 nM CPT, ATP luminescence, 48 h. Potency, µM (highest dose often 46.2 µM), inactives show at the top dose activity change, negative = growth inhibition, usual class: inhibitors. actives 12% (n = 420,000); further: potency means the concentration at half of the fitted maximal effect; nearly all actives have a fitted effect of over 55% in size
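Chicken DT40 Tdp1-/- cells complemented with human TDP1, 400 cells/well, exposed to compounds plus 20 nM camptothecin for at least 48 h at 37 C; viability read as ATP content by CellTiter-Glo luminescence.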
DT40 TDP1 no CPT – qHTS for Inhibitors of human tyrosyl-DNA phosphodiesterase 1 (TDP1): qHTS in cells in absence of CPT. DT40 Tdp1-/- hTDP1 cells, no CPT, ATP luminescence, 48 h. Potency, µM (doses to about 46.2 µM), for inactives: top-dose activity change, negative = growth inhibition, hits mostly inhibitors. actives 15% (n = 420,000). AID 686978, 2013; further: potency means the concentration at half of the fitted maximal effect; nearly all actives have a fitted effect of over 55% in size
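Luminescent ATP content (CellTiter-Glo) served as the growth readout. Knockout chicken DT40 cells expressing human TDP1 were exposed to compounds without camptothecin for a minimum 48 hr at 37 °C.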
HT1080NT lethal – kills 2HG-producing HT-1080-NT fibrosarcoma cells; HT-1080-NT fibrosarcoma viability, CellTiter-Glo ATP luminescence, 48 h; Potency, µM (series often up to 46.1 µM), without a hit: at the highest dose activity, negative = less viability, hits mostly cytotoxic; actives 1.6% (n = 360,000); AID 686970;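 further: NT is the 2HG producing partner of a matched IDH1 knockdown line; potency means the concentration at half of the fitted maximal effect; 0% = DMSO-treated cells and -100% = media-only wells without cells; nearly all actives have a fitted effect of over 55% in size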
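HT-1080-NT; 750 cells/well; 5% FBS RPMI; 48 h compound, 37 degrees C; CellTiter-Glo luminescence; curve fitting and curve-class assignment.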
Active calls of the source: *. Unless noted, the call rests on the fitted dose curve; in most records, active means well fitted curve in the direction sought with a large enough effect; inconclusive means small, poorly fitted or top-dose-only effect, or another doubt; inactive means no such curve, though single readings can be large; an effect the other way counts as inactive or inconclusive. Unless noted, on the % scale 0 is the no-effect control and ±100 the full control effect.

How did Cc1cccc(-c2nnn3c2nc(NCCc2ccc(S(N)(=O)=O)cc2)c2ccccc23)c1 do in these assays?
IL1B secr inh: -9.2; HT1080 IDH1KD tx: -13.6%; TDP1 cell CPT: 14.6µM*; DT40 TDP1 no CPT: 16.4µM*; HT1080NT lethal: -4.6%

Results for Cc1ccccc1-c1csc(C(C)(O)c2cccnc2)n1 (centres undefined) ?
IL1B secr inh: 32.7; HT1080 IDH1KD tx: 1.7%; TDP1 cell CPT: inconclusive; DT40 TDP1 no CPT: inconclusive; HT1080NT lethal: 1.1%

How did CCOC(=O)N1CCN(c2nc(-c3ccccc3)c3ccccc3n2)CC1 do in these assays?
IL1B secr inh: -5.0; HT1080 IDH1KD tx: 7.8%; TDP1 cell CPT: -25.7%; DT40 TDP1 no CPT: 25.9µM*; HT1080NT lethal: inconclusive

What do the screens show for `O=C(/C=C/c1ccc(F)cc1)Nc1cccc(S(=O)(=O)N2CCOCC2)c1`?
IL1B secr inh: -58.5*; HT1080 IDH1KD tx: -26.9%; TDP1 cell CPT: inconclusive; DT40 TDP1 no CPT: inconclusive; HT1080NT lethal: -14.9%

How did COC(=O)c1cc(Sc2cccc(Cl)c2Cl)ccn1 do in these assays?
IL1B secr inh: -22.9; HT1080 IDH1KD tx: inconclusive; TDP1 cell CPT: inconclusive; DT40 TDP1 no CPT: -50.0%; HT1080NT lethal: -5.5%

How did CC(O)c1nc2ccccc2n1CCCc1ccccc1 (centres undefined) do in these assays?
IL1B secr inh: -7.6; HT1080 IDH1KD tx: -3.9%; TDP1 cell CPT: 18.4µM*; DT40 TDP1 no CPT: -24.8%; HT1080NT lethal: -24.2%

How did Cc1ccc(N2C(=O)CSC23C(=O)N(CC(=O)NC2CCCCC2)c2ccccc23)cc1 (centres undefined) do in these assays?
TDP1 cell CPT: -17.3%; DT40 TDP1 no CPT: -7.7%

How did Nc1ccc(C(=O)OCc2ccncc2)cc1[N+](=O)[O-] do in these assays?
IL1B secr inh: -12.2; HT1080 IDH1KD tx: 4.9%; TDP1 cell CPT: -0.3%; DT40 TDP1 no CPT: -20.5%; HT1080NT lethal: 18.7%

What do the screens show for `COCCN1C(=O)c2[nH]nc(-c3ccccc3O)c2C1c1ccc(OC)cc1` (centres undefined)?
IL1B secr inh: -24.4; HT1080 IDH1KD tx: -17.0%; TDP1 cell CPT: -3.8%; DT40 TDP1 no CPT: -19.8%; HT1080NT lethal: -1.8%

Results for CSc1ccc(NC(=O)C2(C)CCN2C(=O)c2cc(C)n(C)n2)cc1 (centres undefined) ?
IL1B secr inh: -3.5; HT1080 IDH1KD tx: 7.7%; TDP1 cell CPT: inconclusive; DT40 TDP1 no CPT: 20.6µM*; HT1080NT lethal: 1.9%

How did CN(Cc1ccccc1)C(=O)CC(c1ccccc1)c1cc(Cl)ccc1O (centres undefined) do in these assays?
IL1B secr inh: -29.1; HT1080 IDH1KD tx: inconclusive; TDP1 cell CPT: 23.1µM*; DT40 TDP1 no CPT: 20.6µM*; HT1080NT lethal: inconclusive

Results for CCN(CC)S(=O)(=O)c1ccc(C(=O)Nc2nc3c(Cl)cc(Cl)cc3s2)cc1 ?
TDP1 cell CPT: inconclusive; DT40 TDP1 no CPT: 16.4µM*

Results for C[C@H]1CN([C@@H](C)CO)C(=O)c2cc(-c3ccccc3F)cnc2O[C@@H]1CN(C)C(=O)NC1CCCCC1 ?
IL1B secr inh: -11.2; HT1080 IDH1KD tx: -3.1%; TDP1 cell CPT: inconclusive; DT40 TDP1 no CPT: inconclusive; HT1080NT lethal: -2.7%

Results for CC(=O)N1CC(C)Sc2ccc(S(=O)(=O)NCCc3ccc(C)cc3)cc21 (centres undefined) ?
IL1B secr inh: -8.7; HT1080 IDH1KD tx: -12.7%; TDP1 cell CPT: 18.4µM*; DT40 TDP1 no CPT: 7.31µM*; HT1080NT lethal: 6.1%

What do the screens show for `CCOCCCNC(=O)c1ccc(-n2c(-c3ccccc3)cc3c2CCCC3)cc1`?
TDP1 cell CPT: 9.2µM*; DT40 TDP1 no CPT: 8.2µM*

What do the screens show for `O=C(NCCN1CCOCC1)c1cccc2c1C(=O)c1ccc(N3CCCC3)cc1S2(=O)=O`?
IL1B secr inh: 0.6; HT1080 IDH1KD tx: 6.5%; TDP1 cell CPT: 5.0%; DT40 TDP1 no CPT: -6.8%; HT1080NT lethal: 23.0%

How did CC1CCc2c(cc(-c3ccccc3)n2-c2ccc(C(=O)NC(C)C)cc2)C1 (centres undefined) do in these assays?
TDP1 cell CPT: inconclusive; DT40 TDP1 no CPT: 20.6µM*

How did CC(=O)Nc1ccc(S(=O)(=O)NCCC(=O)NCCOc2ccccc2)cc1 do in these assays?
IL1B secr inh: 7.8; HT1080 IDH1KD tx: 3.5%; TDP1 cell CPT: -9.7%; DT40 TDP1 no CPT: 5.2%; HT1080NT lethal: 5.2%

What do the screens show for `CCOC(=O)N1CCN(S(=O)(=O)Cc2ccccc2)CC1`?
IL1B secr inh: -2.8; HT1080 IDH1KD tx: 4.9%; TDP1 cell CPT: 1.7%; DT40 TDP1 no CPT: 5.4%; HT1080NT lethal: 9.4%

Results for COc1cc(/C=C/c2ccnc3ccccc23)cc(OC)c1OC ?
TDP1 cell CPT: 11.2µM*; DT40 TDP1 no CPT: 11.2µM*

Results for CCOC(=O)c1c(C)n(C)c2ccc(OC(=O)c3ccoc3)cc12 ?
IL1B secr inh: -7.1; HT1080 IDH1KD tx: 0.2%; TDP1 cell CPT: 2.5%; DT40 TDP1 no CPT: -5.3%; HT1080NT lethal: inconclusive

What do the screens show for `O=C(NCC(c1cccnc1)N1CCc2ccccc21)c1cccc(F)c1` (centres undefined)?
TDP1 cell CPT: 14.6µM*; DT40 TDP1 no CPT: 20.6µM*

What do the screens show for `Cc1nnc(Sc2nc3c(c(=O)n(C)c(=O)n3C)n2Cc2ccc(Cl)cc2)s1`?
IL1B secr inh: 20.1; HT1080 IDH1KD tx: 0.8%; TDP1 cell CPT: inconclusive; DT40 TDP1 no CPT: 16.4µM*; HT1080NT lethal: 7.8%

How did O=C(Nc1nc2c(s1)CCCC2)c1cc(-c2ccccc2)nc2ccccc12 do in these assays?
IL1B secr inh: -6.8; HT1080 IDH1KD tx: -0.5%; TDP1 cell CPT: inconclusive; DT40 TDP1 no CPT: inconclusive; HT1080NT lethal: 8.9%

Results for CCN(CC)c1ccc(C2NC(=O)c3ccccc3N2)cc1 (centres undefined) ?
IL1B secr inh: 38.7; HT1080 IDH1KD tx: inconclusive; TDP1 cell CPT: 7.31µM*; DT40 TDP1 no CPT: 13µM*; HT1080NT lethal: inconclusive

Results for O=C(COc1ncnc2scc(-c3ccc(Cl)cc3)c12)NCc1ccco1 ?
IL1B secr inh: -1.1; HT1080 IDH1KD tx: -11.0%; TDP1 cell CPT: -21.5%; DT40 TDP1 no CPT: inconclusive; HT1080NT lethal: -7.6%

What do the screens show for `CN(C)/C=N/C(=S)Nc1ccc(Cl)cc1Cl`?
IL1B secr inh: -77.1*; HT1080 IDH1KD tx: 2.7%; TDP1 cell CPT: 5.8%; DT40 TDP1 no CPT: inconclusive; HT1080NT lethal: 1.6%

What do the screens show for `CS(=O)(=O)Oc1ccc2c(c1)O/C(=C\c1cccc([N+](=O)[O-])c1)C2=O`?
IL1B secr inh: -4.6; HT1080 IDH1KD tx: -0.4%; TDP1 cell CPT: -3.9%; DT40 TDP1 no CPT: -12.1%; HT1080NT lethal: 11.7%

Results for O=c1cc(C(F)(F)F)nc(SC/C=C/c2ccccc2)[nH]1 ?
IL1B secr inh: 41.2; HT1080 IDH1KD tx: 1.7%; TDP1 cell CPT: -6.8%; DT40 TDP1 no CPT: -24.3%; HT1080NT lethal: inconclusive
